Reference: PubChem BioAssay AID651908 (Vanderbilt Specialized Chemistry Center, 2012)
The source made the active and inactive calls. How the calls were made is not given here.

Target: Histone deacetylase 8 (Homo sapiens) (UniProt Q9BY41)
Assay: inhibitors of recombinant human HDAC8 – biochemical, selectivity assay for E-cadherin restoration project, profiling panel (AID 651908)

Histone deacetylase 8 (Homo sapiens), sequence (Q9BY41 whole entry, looked up): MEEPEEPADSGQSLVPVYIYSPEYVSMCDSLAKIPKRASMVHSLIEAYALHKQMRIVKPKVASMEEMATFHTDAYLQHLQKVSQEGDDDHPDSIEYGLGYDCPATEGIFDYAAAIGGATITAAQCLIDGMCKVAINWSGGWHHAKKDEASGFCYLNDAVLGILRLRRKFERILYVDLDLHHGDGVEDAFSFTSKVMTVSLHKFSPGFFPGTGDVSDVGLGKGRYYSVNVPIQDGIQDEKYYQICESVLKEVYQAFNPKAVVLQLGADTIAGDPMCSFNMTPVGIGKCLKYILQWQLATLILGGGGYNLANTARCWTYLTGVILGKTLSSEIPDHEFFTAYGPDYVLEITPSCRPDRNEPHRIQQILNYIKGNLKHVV

O=C(NCCCNC(=O)c1ccc[nH]c1=O)c1cc(-c2ccccc2)on1
outcome: inactive
